The source of these data is PubChem BioAssay.

Sequence of Fibroblast growth factor 2 (Homo sapiens) (P09038 whole entry, looked up): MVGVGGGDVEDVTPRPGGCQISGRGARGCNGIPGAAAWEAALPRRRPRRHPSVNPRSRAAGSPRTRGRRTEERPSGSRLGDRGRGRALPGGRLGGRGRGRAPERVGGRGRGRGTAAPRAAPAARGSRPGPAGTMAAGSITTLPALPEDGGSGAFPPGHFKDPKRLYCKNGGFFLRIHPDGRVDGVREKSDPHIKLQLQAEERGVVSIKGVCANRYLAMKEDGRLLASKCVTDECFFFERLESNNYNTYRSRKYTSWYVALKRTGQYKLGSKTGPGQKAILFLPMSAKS

The assay concerns the target Fibroblast growth factor 2 (Homo sapiens) (UniProt P09038). In words: FGF2 binders on small-molecule microarrays, primary screen, biochemical, small-molecule microarray, 635/667 nm fluorescence (AID 1133). The note with it: small-molecule microarray binding, FGF2, fluorescence 635/667; higher = more signal.
`C=CCOC(=O)[C@H]1[C@@H]2C(=O)O[C@@H](c3ccccc3)[C@@H](c3ccccc3)N2[C@@H](c2ccc(OCCOC(=O)[C@H]3C[C@H]4C(=O)N[C@@H](CC(C)C)C(=O)N4[C@H]3c3ccc(O)cc3)cc2)[C@]12C(=O)Nc1ccccc12` yielded a composite z-score of 1.79.

`CCOC(=O)C1=C[C@@H](C(C)(C)C)N(S(=O)(=O)c2ccc(C)cc2)[C@H]1c1ccc(C#N)cc1`: the composite z-score is 0.0014.

The compound `C=CCOC(=O)[C@@H]1[C@H]2C(=O)O[C@H](c3ccccc3)[C@H](c3ccccc3)N2[C@H](c2ccc(OCCOC(=O)[C@H]3C[C@H]4C(=O)N[C@@H](CCCCN(C)C)C(=O)N4[C@H]3c3ccc(O)cc3)cc2)[C@@]12C(=O)Nc1ccc(I)cc12` had a composite z-score of 1.37.

With `COC(=O)[C@H](Cc1ccc(O)cc1)N[C@@H](/C=C/C1CC1)[C@H](O)Cc1ccccc1`, the composite z-score amounted to 0.0843.

For `O=C(NCC(O)CO)C1N=C(c2ccc(OCCCO)cc2)N(c2ccccc2)O1` (stereo not given), the composite z-score turned out to be 1.32.

Compound `CCCc1cc2c(n1CCc1ccc(Cl)cc1)C(C)C1CN(C(=O)c3ccccc3)C(C)(C(=O)OC)C21` (stereo not given) gave a composite z-score of -1.41.

With `CC(C)(C)OC(=O)CC[C@]1(C(=O)NCC(O)CO)N=C(c2ccc(OCCCO)cc2)O[C@H]1c1ccccc1N=[N+]=[N-]` (stereo not given in full), the composite z-score is 0.581.

Consider `COc1ccc([Si](C)(C)[C@H]2[C@H](CC(=O)N3CCC[C@H]3CO)O[C@@]3(C(=O)N(Cc4ccc(N5CCCCC5=O)cc4)c4ccccc43)[C@@H]2C)cc1`, for which the composite z-score turned out to be 1.17.

Regarding `CN1C(=O)[C@@H]2[C@@H](CC(COc3ccccc3)=C3[C@@H](CCc4ccccc4)OB(O)C[C@@H]32)C1=O`, the composite z-score is -0.0572.

With `CC(C)(C)N1CC=CC23O[C@@H]4C=CCCOC(=O)C4[C@H]2C(=O)N(CCCCCCO)[C@@H]3C1=O` (stereo not given in full), the composite z-score was -1.16.

For the compound `O=C1C=C(c2ccccc2)C(=O)C2=C1CC([C@H]1Oc3ccccc3S(=O)(=O)N3CCC[C@@H]13)=CC2`, the composite z-score worked out at 0.669.

Consider `O=C(NCc1ccc(F)cc1)[C@H]1C[C@H]2C(=O)N3CCC[C@H]3C(=O)N2[C@H]1c1ccc(O)cc1`, for which the composite z-score came out at 0.75.

As for `CC(=O)c1ccc(C(O)C2C=CC3C(=O)N(c4ccccc4)C(=O)C3N2Nc2ccc(C(C)C)cc2)cc1` (stereo not given), the composite z-score came out at 1.1.

Regarding `CCCCC(O)C1C=CC2C(=O)N(c3ccccc3)C(=O)C2N1Nc1ccc([N+](=O)[O-])cc1` (stereo not given), the composite z-score is -0.458.

For `O=C1[C@@H]2[C@@H](CC(COc3ccccc3)=C([C@H](O)CCc3ccccc3)[C@@H]2CO)C(=O)N1Cc1ccccc1`, the composite z-score came out at 0.175.

`COC(=O)[C@@]1(Cc2ccc(F)cc2)[C@H]2c3cc(C(=O)N(C)C)n(C)c3C[C@H]2CN1C(=O)c1ccccc1` returned a composite z-score of 0.263.

Take `C[N+](C)(C)CCCC[C@@H]1NC(=O)[C@H]2C[C@@H](C(=O)NCCCCCNC(=O)CS)[C@@H](c3cccc(OCCO)c3)N2C1=O`: the composite z-score came to 0.549.

`COC(=O)C[C@H]1O[C@@]2(C[C@@H]1[Si](C)(C)C)C(=O)N(C)c1ccccc12` had a composite z-score of 0.0172.

Regarding `C=CCOC(=O)[C@H]1[C@@H]2C(=O)O[C@@H](c3ccccc3)[C@@H](c3ccccc3)N2[C@@H](c2ccc(OCCOC(=O)[C@@H]3C[C@@H]4C(=O)N[C@@H](CCCC[N+](C)(C)C)C(=O)N4[C@@H]3c3ccc(O)cc3)cc2)[C@]12C(=O)Nc1ccc(I)cc12`, the composite z-score worked out at 1.48.

In turn, `C=CC[C@@]1(C(=O)OC)N=C(c2ccc(OCCCO)cc2)O[C@@H]1c1ccccc1N=[N+]=[N-]` registered a composite z-score of 1.66.

`C=CC[C@@]1(C(=O)N(C)C)N=C(c2ccc(OCCCO)cc2)O[C@@H]1c1ccccc1CN=[N+]=[N-]` showed a composite z-score of 1.83.

Take `CCCCCC1=C2CNC(CC(C)C)(C(=O)OC)C=C2C(C)C1=O` (stereo not given): the composite z-score is -0.544.

Compound `COc1ccc(C(O)C2C=CC3C(=O)NC(=O)C3N2Nc2ccc(Cl)cc2Cl)c2ccccc12` (stereo not given) gave a composite z-score of -0.19.

Compound `CCOC(=O)C[C@H]1[C@H](OC(=O)Cc2ccc3c(c2)OCO3)[C@@H](NC(=O)c2ccc3ccccc3n2)c2cc(OCCCO)ccc2N1C(=O)Cc1ccc(OC)cc1` showed a composite z-score of 0.394.

The compound `CCCCC(O)C1C=CC2C(=O)N(c3ccccc3)C(=O)C2N1Nc1ccccc1` (stereo not given) returned a composite z-score of -1.26.

In turn, `COc1ccc([Si](C)(C)[C@@H]2[C@@H](CC(=O)N3CCC[C@H]3CO)O[C@]3(C(=O)N(Cc4ccc(N5CCOC5=O)cc4)c4ccccc43)[C@H]2C)cc1` displayed a composite z-score of 0.672.

`CC(C)NC(=O)[C@@]1(c2ccc([N+](=O)[O-])cc2)CC(=O)N(CC23CC4CC(CC(C4)C2)C3)[C@@H]1c1ccc(CO)cc1` registered a composite z-score of 1.55.

As to `C=C(CCCC)/C(=C/C[C@H](OC(C)=O)c1cccc(OCCO)c1)c1cnc2ccccc2c1`, the composite z-score is -0.183.

Compound `COCCOC(=O)N1C(=O)[C@@]2(c3cc(C#CCCO)ccc31)[C@H](c1ccc(OCCO)cc1)N1[C@H](c3ccccc3)[C@H](c3ccccc3)OC(=O)[C@H]1[C@@H]2C(=O)N1CCCCCCC1` had a composite z-score of 1.68.

Regarding `COc1ccc([Si](C)(C)[C@@H]2[C@@H](CC(=O)N(CCO)Cc3ccccc3)O[C@]3(C(=O)N(Cc4ccc(N5C(=O)c6cccc7cccc5c67)cc4)c4ccccc43)[C@H]2C)cc1`, the composite z-score stood at 0.943.

Take `CCOC(=O)C1=CC[C@@H](c2ccc(OC)cc2)N(S(=O)(=O)c2ccc(C)cc2)[C@H]1CC`: the composite z-score was 0.873.

For the compound `CN1C(=O)C2C(C1=O)C1C=C(c3ccc(CO)cc3)C2C(C2CC2)N1C` (stereo not given), the composite z-score was -0.124.

Turning to `C=C(CCCC)C(=O)CC[C@@H](OC(=O)c1ccccc1-c1ccccc1C(=O)O)c1ccccc1OCCO`, the composite z-score was 0.906.

With `C=C1C(=O)C=C2CN(C(=O)c3ccccc3)[C@@](Cc3ccc(OC)cc3)(C(=O)OC)[C@@H]12`, the composite z-score is -0.0686.

For `COC(=O)[C@@]1(Cc2ccc(F)cc2)[C@H]2c3cc(C(=O)N4CCCC4)n(CCc4ccccn4)c3C[C@H]2CN1C(=O)c1ccccc1`, the composite z-score is -0.418.
